Source: PubChem BioAssay (several laboratories)
Compounds with a hit are over-represented: about 1.9% of the library has one in this group of screens.
Ba/F3 V617F tox – reduced viability of JAK2V617F-dependent Ba/F3 cells, primary screen, JAK2V617F inhibitor project, cell-based, Ba/F3 EpoR-JAK2V617F, luminescence; actives 1.1% (n = 220,000); ATP luminescence; inhibition, % at 5.6 µM;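 active = inhibition above the campaign mean plus 3 SD over all tested compounds, cut at about 24% in these data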;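 note: cytokine-independent growth of Ba/F3 cells driven by EpoR plus mutant JAK2; 0% = DMSO-treated cells and 100% = JAK inhibitor I control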
APP transl inh – inhibitors of APP translation via 5'UTR reporter, primary screen, APP 5'UTR luciferase, SH-SY5Y cells; actives 0.82% (n = 190,000); SH-SY5Y APP 5'UTR-luciferase reporter, luminescence; inhibition, % at 2 µM;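 active = inhibition above a set limit, derived from the sample mean plus 3 SD, cut at about 45% in these data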
IEC-6 tox – cytotoxicity in IEC-6 intestinal epithelial cells, primary screen, cytotoxicity control for KLF5 inhibitor project, cell-based, luminescence | IEC-6 cytotoxicity, luminescence viability | inhibition, % at 5 µM | actives 0.78% (n = 290,000) | AID 1825, 2009;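 note: 0% = plate median of test compound wells and 100% = cytotoxic reference compound wells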
KLF5 inhibitor – KLF5 expression inhibitors, primary screen, DLD-1 cells, luminescence. actives 0.23% (n = 290,000). DLD-1 KLF5 promoter-luciferase reporter. inhibition, % at 5 µM. AID 1700, 2009;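 active = inhibition above a per-plate limit of that plate's mean compound inhibition plus 3 SD, cut at about 60% in these data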;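 note: 0% = DMSO wells and 100% = LY294002 at 200 µM; higher means less KLF5 promoter-driven luciferase light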
BaF3 parental – parental Ba/F3 cell viability inhibition, counter-screen for JAK2V617F inhibitor project, murine pro-B, CellTiter-Glo luminescence; CellTiter-Glo ATP luminescence; inhibition, % at 5.6 µM; actives 1.1% (n = 220,000); AID 1486, 2009;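 active = inhibition above a per-campaign cutoff, the mean inhibition of all tested compounds plus 3 SD, cut at about 27% in these data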;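 note: 0% = DMSO wells and 100% = JAK Inhibitor I control wells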
IEC-6 tox confirm – cytotoxic compounds in IEC-6 epithelial cells, confirmation, cytotoxicity control, cell-based, luminescence; actives 63% (n = 1,900); IEC-6 rat intestinal epithelial viability; inhibition, % at 5 µM; shares compounds with IEC-6 tox;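 note: 0% = vehicle and 100% = reference cytotoxic drug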
Numbers without * were called inactive; x = no result given. Cut-off read from the data, not from the text of the source, unless noted: active = inhibition above about 22%; inactive = the rest.

SMILES	Ba/F3 V617F tox	APP transl inh	IEC-6 tox	KLF5 inhibitor	BaF3 parental	IEC-6 tox confirm
Cc1cccc(C)c1NC(=O)NCc1ccco1	-0.5	x	-1.9	-9.9	1.3	x
O=C(CC(=O)c1cc(Cl)ccc1O)c1ccccc1	1.4	-57.5	-0.6	-51.6	7.0	x
CCOC(=O)c1ccc(NC(=O)c2nc(S(=O)(=O)Cc3ccccc3)ncc2Cl)cc1	x	x	49.9*	22.9	x	16.3
COC(=O)C1=C(NC(C)=O)CCS1	6.8	5.1	22.8*	-22.0	8.4	3.6
COC(=O)c1cccc(Nc2ncnc3ccc(C)cc23)c1	-4.2	-7.5	1.9	-33.7	4.7	x
Cn1nccc1C(=O)N/N=C/c1c(O)ccc2ccccc12	x	x	98.2*	56.9	x	28.9*
Fc1cccc(NC(=S)NNc2ccccc2)c1	x	x	5.6	-11.8	x	x
Cc1ccc(Nc2nc(=O)c3cccnc3s2)c(Br)c1	50.8*	x	65.4*	15.4	48.2*	41.8*
COc1cc2c(cc1OC)C(c1cccs1)N(C(=O)c1cccnc1)CC2 (stereo unspecified)	45.9*	45.0*	46.4*	40.1	46.2*	34.2*
CCCNC(=S)N1CCC(C(=O)c2ccc(Cl)cc2)CC1	x	x	1.1	-12.4	x	x
Cc1cnc(NC(=O)COc2cccc3c2OC(C)(C)C3)s1	5.9	28.6	30.0*	41.9	10.6	33.6*
O=C(Nc1cccc(NC(=O)c2ccccc2Cl)c1)c1ccc([N+](=O)[O-])o1	x	x	101.0*	10.1	x	48.9*
O=C(COC(=O)/C=C/c1ccccc1Cl)NCCNC(=O)COC(=O)/C=C/c1ccccc1Cl	x	x	-3.3	-0.8	x	x
COc1cc(C(=O)NCCOc2ccccc2)cc(OC)c1OC	x	x	-1.6	-16.1	x	x
CCN(CC)c1c([N+](=O)[O-])c(=O)n(C)c2ccccc12	-3.2	-6.6	-0.4	-17.3	3.9	x
Cc1ccc(F)c(NC(=S)Nc2cccc3ccccc23)c1	x	x	64.9*	-79.8	x	-1.7
O=C(O)C1Cc2ccccc2CN1C(=O)CCl (stereo unspecified)	-0.9	9.1	-0.9	-23.6	9.6	x
Cc1onc(-c2ccccc2)c1C(=O)Nc1cc(C(F)(F)F)ccc1N1CCOCC1	84.1*	70.5*	76.6*	44.4	80.8*	49.9*
OCCC1CCCCN1CC(O)COCc1ccc(Cl)cc1 (stereo unspecified)	x	x	-3.2	-2.7	x	x
COc1cccc(CNC(=O)C2=Cc3cccc(OC)c3OC2)c1	-3.4	-3.7	4.6	-15.4	-0.7	x
CC(C)c1ccc(Nc2ncccc2C(=O)O)cc1	7.0	-139.5	58.5*	-186.0	10.8	26.3*
CC(=O)Nc1ccccc1NC(=O)c1ccc(C)c(C)c1	-1.5	0.2	4.7	-57.0	3.2	x
Cc1nc(NC(C)C)c2cnn(CCc3ccccc3)c2n1	-2.4	-30.2	-1.9	-103.6	5.0	x
Cc1cccc(Cc2cnc(NC(=O)C3=NCCN3)s2)c1	-0.1	18.6	-0.7	-2.2	8.0	x
Cc1onc(-c2ccccc2Cl)c1C(=O)N1CCCCC1C (stereo unspecified)	x	x	0.0	12.1	x	x
SMILES	Ba/F3 V617F tox	APP transl inh	IEC-6 tox	KLF5 inhibitor	BaF3 parental	IEC-6 tox confirm
O=C(COc1cccc2cccnc12)Nc1ccccc1N1CCOCC1	1.1	-15.5	5.0	-20.1	4.4	x
O=[N+]([O-])c1ccc(S(=O)(=O)c2ccccc2)nc1	x	x	100.6*	55.5	x	85.2*
COc1cc2c(cc1OC)C(C(=O)NC(C)c1ccccc1)CC(=O)N2 (stereo unspecified)	x	x	1.3	-40.2	x	x
O=C(CC1Oc2ccccc2NC1=O)NCc1ccccc1 (stereo unspecified)	-5.0	-2.0	-6.6	-22.7	-0.2	x
NS(=O)(=O)c1ccc(CCNC(=O)CN2C(=O)COc3ccc(S(=O)(=O)N4CCCC4)cc32)cc1	x	x	-7.4	0.2	x	x
O=C(NNc1ccccc1F)c1ccccc1	10.5	x	25.5*	-2.3	-6.6	-8.5
O=C(O)CCS(=O)(=O)c1ccccc1Cl	0.5	-10.3	0.9	-49.7	5.6	x
O=C(Nc1ccc2nc3n(c(=O)c2c1)CCCCC3)c1cc([N+](=O)[O-])ccc1F	x	x	62.4*	9.7	x	15.7
O=C(OCC(=O)N1CCCC1=O)c1nc(Cl)c(Cl)c(Cl)c1Cl	x	x	41.7*	5.3	x	5.3
COc1ccccc1N(Cc1ccccc1)S(=O)(=O)c1cc(C(=O)O)ccc1Cl	1.5	8.4	1.4	11.4	10.5	x
O=C(c1ccc(CS(=O)c2ccccc2Cl)o1)N1CCN(c2ccccc2)CC1 (stereo unspecified)	x	x	80.0*	53.0	x	56.6*
O=C(Nc1nc2c(F)cccc2s1)c1ccc([N+](=O)[O-])o1	x	x	40.3*	-47.2	x	15.2
O=C(Nc1cc(-c2nc3ncccc3o2)ccc1Cl)c1cccs1	x	x	8.0	-20.4	x	x
CCCCCCn1ccc(=N)cc1	92.0*	1.8	28.4*	5.8	69.2*	26.4*
COC(=O)c1cccc(Nc2c3c(nc4ccccc24)CCC3)c1	x	x	27.7*	-7.2	x	8.0
COCCN(C(=O)c1ccccc1F)c1nnc(-c2ccc(OC)cc2)s1	x	x	-1.4	-116.2	x	x
Cc1cc(C)cc(NS(=O)(=O)c2ccc3[nH]cc(C(=O)NCc4ccco4)c(=O)c3c2)c1	64.2*	0.2	28.0*	-1.6	65.5*	29.1*
O=C(Nc1ccccc1N1CCN(C(=O)c2ccc(Cl)cc2)CC1)c1ccc([N+](=O)[O-])o1	x	x	33.4*	-31.0	x	11.9
COc1cc(CCC(=O)Nc2nnc(C)s2)cc(OC)c1OC	x	x	47.8*	46.5	x	34.6*
COC(=O)C[N+](C)(C)CC#Cc1ccccc1	-0.9	-13.0	-6.8	-13.5	7.7	x
COc1cccc(CN2C(=O)C3(C(C#N)=C(N)OC4=C3C(=O)CCC4)c3ccccc32)c1 (stereo unspecified)	71.9*	-9.0	59.1*	-9.0	89.1*	54.4*
COc1ccc(OCC(=O)Nc2ccccc2-c2ccccc2)cc1	3.8	11.3	28.3*	10.4	7.1	14.9
O=C(Nc1ccc(N2CCCC2)c(Cl)c1)c1ccc([N+](=O)[O-])o1	74.8*	78.5*	70.9*	-4.7	-0.5	36.4*
Cc1ccc(-c2[nH]ncc2/C=C(\C#N)C(=O)NC2CCCCC2)cc1	4.7	-26.6	22.1*	12.6	5.9	17.7
COc1cc(C2=NOC(C(=O)NCc3cccnc3)C2)cc(OC)c1OC (stereo unspecified)	x	x	-2.2	-22.0	x	x
CCOc1ccc2nc(NC(=O)c3ccoc3C)sc2c1	27.0*	-167.7	26.0*	-20.0	28.3*	36.4*
COc1ccc(OCC(O)CNC(C)c2ccccc2)cc1 (stereo unspecified)	x	x	6.9	-11.9	x	x
